Only a selection was taken, and hits are over-represented in it overall.
Tg IFNy HTS: blocks Toxoplasma gondii growth in the presence of IFN-gamma; Toxoplasma gondii growth in IFN-gamma-treated host cells; active compounds read low; activity change, negative = inhibition, % (concentration not given with the values); 69,000 compounds, 3.8% hits; in the data active means activity change below about -70%, passing the limit was not always enough;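 further: host cells are HeLa cells infected with Toxoplasma gondii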
* = called active by the depositor; i = inactive.

SMILES	Tg IFNy HTS
COCC(=O)N1C[C@@H](C)[C@H](OC)CN(C)C(=O)c2ccc(NC(=O)c3ccc(-c4ccccc4)cc3)cc2OC[C@H]1C	-103*
CCS(=O)(=O)N1CCC2(CC(=O)N(c3cnn(C)c3)C2)C1 (centres undefined)	5
CC(CCc1ccccc1)NC(=O)CCC1Nc2c3ccccc3nc(=S)n2C1=O (centres undefined)	12
OC(CNCc1cc2ccccc2s1)C(F)(F)F (centres undefined)	-86*
COc1ccc(-c2nc(-c3ccncc3)[nH]c(=O)n2)cc1	44
Nc1ncnc2c1ncn2C1OC(COP(=O)(O)O)C(O)C1O (centres undefined) (tested in a mixture with another compound)	18
CN1C(=O)CCC12CCC(NC(=O)CC1CCCC1)CC2 (centres undefined)	9
COc1cccc(-c2ccc3c(c2)O[C@H](CN(C)Cc2cccnc2)[C@@H](C)CN([C@H](C)CO)S3(=O)=O)c1	-97*
Oc1ccccc1-c1nc(/C=C/c2ccc(Br)cc2)nn1-c1ccccc1	-40
Nc1cccc(C(=O)O)c1	3
COc1ccc(CNC(=O)c2nc3c(s2)CCN(C(C)=O)CC3)cc1	-11
CN(C)CCN1C2(CCN(Cc3nccs3)C2)c2ccccc2S1(=O)=O (centres undefined)	0
COC(=O)C[C@](O)(CCCC(C)(C)O)C(=O)O[C@@H]1C(OC)=C[C@]23CCCN2CCc2cc4c(cc2[C@H]13)OCO4	-82*
Cc1cc(F)ccc1NC(=O)c1c(O)c2cccnc2n(-c2ccccc2)c1=O	-27
CC1N(CCN(C)C)C(=O)COC12CCN(Cc1cnn(C)c1)CC2 (centres undefined)	4
c1ccc(Cc2nc3ccccc3[nH]2)cc1	-16
COc1cccc(NC(=O)Nc2ccc3c(c2)C(=O)N(C)C[C@@H](OC)[C@H](C)CN[C@@H](C)CO3)c1	-34
COc1ccc(-c2c(C#N)c(N)nc3c2CCc2ccccc2-3)cc1OC	-86*
COc1ccc(-c2nc(C)c(CCNC(=O)c3ccccc3)s2)cc1OC	i
COc1ccc(CCC(=O)N2CCC3(CC2)Nc2cc(OC)ccc2-n2cccc23)cc1	-82*
CCc1csc(CNC2CCC3(CCNCC3)CC2)n1	-76*
Cc1onc(-c2ccccc2)c1C(=O)Nc1cccnc1	23
OC1CCC(Nc2ncc3nc(Nc4c(F)cc(F)cc4F)n([C@H]4CCOC4)c3n2)CC1 (some centres undefined)	-73*
Cc1nn(-c2ccccc2)c(C)c1CCC(=O)Nc1nnc(-c2ccccc2F)s1	-16
COc1cc(CN(Cc2ccccc2)CC2CCCO2)cc(OC)c1OC (centres undefined)	1
SMILES	Tg IFNy HTS
Cc1ccccc1-c1nc(Cn2ccn3nc(-c4cccs4)cc3c2=O)c(C)o1	119
O=c1[nH]c2cc3c(cc2cc1CNc1ccc(N2CCCCC2)cc1)CCC3	-99*
O=c1cc(CSc2nc3ccccc3o2)[nH]c2nc3ccccc3n12	-97*
Cc1cc(N2CCCN(Cc3cccc(C)n3)CC2)ccn1	-3
CC[C@H]1C[C@@H](NC(C)=O)C[C@@H](c2cccc(Oc3ccccc3)c2)O1	6
Cc1ccccc1N1CC2(CCN(C(=O)Cc3ccc(F)cc3)C2)CC1=O (centres undefined)	-4
Fc1ccc(NC(=S)Nc2ccccc2Cl)cc1	35
Cc1ccc(SCc2ccccc2C(=O)Nc2cc(Cl)ccc2O)cc1	-75*
CO[C@@H]1CN(C)C(=O)c2cc(NC(=O)c3cnccn3)ccc2OC[C@H](C)NC[C@@H]1C	-35
C[C@@H]1CN([C@H](C)CO)C(=O)c2cccc(NS(C)(=O)=O)c2O[C@@H]1CN(C)Cc1ccc(-c2ccccc2)cc1	-55
CN1CCN(c2cc(C(F)(F)F)ccn2)CC1C(=O)O (centres undefined)	-4
C=CC(=O)Nc1cccc(Nc2nc(Nc3ccc(NC4CN(CCF)C4)cc3OC)ncc2C(F)(F)F)c1	12
O=C(Cn1ncc2c(N3CCN(c4ccccc4)CC3)ncnc21)Nc1cccc(Cl)c1	31
O=C(NC1CS(=O)(=O)CC1O)c1ccc(-n2ccnc2)c(C#Cc2ccccc2)c1 (centres undefined)	-8
O=C(NC(=O)c1cnccc1C(F)(F)F)Nc1ccc(Cl)cc1Cl	-54
O=C(CSc1nc2[nH]c(=O)cc(O)c2s1)Nc1ccc(Cl)c(C(F)(F)F)c1	6
Clc1ccc(-c2nc(NCc3ccc4c(c3)OCO4)ncc2-c2ncc[nH]2)cc1	-106*
COc1ccc([C@@H]2C[C@H](OC(=O)Cn3ncc4ccccc4c3=O)C(=O)N2C)cc1	-1
Cc1oc(C2CCN(S(=O)(=O)c3ccc(F)cc3)CC2)nc1C(=O)N1CCCC1	-29
CCc1nc(C)c(C(=O)N(C)Cc2snnc2C)o1	-27
Cc1cccc(C2CCCN(C(=O)CCn3ccnc3C)C2)c1 (centres undefined)	-45
Cc1cccc(Nc2nc(-c3nnc(-c4ccccc4)o3)nc3ccccc23)c1C	-7
O=S(=O)(NCc1ccccc1)Nc1cc2c(cc1-n1ccnc1)OCCO2	3
O=C(NCCCCc1ccccn1)c1ccccc1C1CCNC1 (centres undefined)	1
O=C(c1ccccc1F)N1CCc2c([nH]c3ccccc23)C1c1ccc(F)cc1 (centres undefined)	281
SMILES	Tg IFNy HTS
CSc1ccc(C2c3[nH]c4ccccc4c3CCN2C(=O)c2ccccc2)cc1 (centres undefined)	-88*
COCCN1CCC2(CCCN(Cc3ccnn3C)CC2)C1=O (centres undefined)	3
Cc1oc(-c2ccc(NC(=O)c3ccccc3)cc2)nc1Cn1cccn1	20
COc1ccccc1-c1nc(Cn2nnc(-c3nc(-c4ccc(F)cc4)no3)c2C)c(C)o1	-4
O=C(c1ccn[nH]1)N1CCOC2(CCCN(c3ccccc3)C2)C1 (centres undefined)	-1
COc1cc(C(=O)NCc2ccc(-c3nn(C)cc3-c3ccncc3)cc2)nc(OC)n1	-102*
COCCO[C@@H]1CCN(C2CCOCC2)[C@H]1Cc1cnn(C)c1	135
COc1ccc(C(=O)N(c2ccc(C(C)C)cc2)C2(C(=O)NCc3ccccc3)CCN(C(C)=O)CC2)cc1	-96*
CCOc1ccc2oc(=O)cc(CN3CCN(Cc4nc(-c5ccccc5C)oc4C)CC3)c2c1	-31
Cc1cc(C)n(-c2c(Cl)cc(C(F)(F)F)cc2Cl)n1	35
COc1ccc(NC(=O)c2nc(Nc3ccccc3)c3ccccc3n2)cc1	118
CCOc1ccc(CCNC(=O)c2c(O)c3ccccc3[nH]c2=O)cc1OCC	162
O=C(CCc1cccs1)CSCC(=O)NCc1cccs1	214
CCCCCCCC(=O)OCC(=O)[C@@]1(O)CC[C@H]2[C@@H]3CCC4=CC(=O)CC[C@]4(C)[C@H]3[C@@H](O)C[C@@]21C	-5
COc1ccccc1-c1nc(Cn2ccn3nc(-c4cccs4)cc3c2=O)c(C)o1	51
O=C(C1CCCN(Cc2ccc(N3CCOCC3)c(F)c2)C1)N1CCCCCC1 (centres undefined)	-4
COc1ccc(-n2ncc(NC(=O)Nc3ccc(OC(F)(F)F)cc3)c2C)cc1	33
O=c1n(Cn2nnc3ccccc32)nc(C(F)(F)F)c2cccn12	70
CC(C)[C@H](NS(=O)(=O)c1ccc(-c2ccc(Br)cc2)cc1)C(=O)O	37

High-throughput results from PubChem BioAssay.
